Results as given in PubChem BioAssay (EPA / NIEHS).
More than one record can exist for a structure, and the calls need not agree. Activity calls are given as the source filed them. How the source made its calls: active means hit-call score of the fitted dose curve at least 0.9, where 1 is the maximum; inactive means score below 0.9.

Columns and labels:
[1] = biological target: Transcription factor E2F1 (Homo sapiens) (UniProt Q01094); experiment: ATG_E2F_CIS: Attagene CIS-FACTORIAL HepG2 Assay for human E2F Transcription Factor 1 (AID 2282935); details: HepG2 Attagene cis-reporter, E2F reporter RNA transcripts; actives raise or lower the signal
How it was run: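 Total RNA from 24 h-treated, reporter-transfected HepG2 cells undergoes DNase I treatment, oligo(dT) reverse transcription, PCR and 6-FAM primer extension before capillary electrophoresis.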

[2] = ATG_E_Box_CIS: Attagene CIS-FACTORIAL HepG2 Assay for human Enhancer Box (E-box) (AID 2282936); details: HepG2 E-box cis-reporter transcription, actives raise or lower the signal
How it was run: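 DMSO served as negative control and baseline for bidirectional fitting. Human hepatoma HepG2 cells, transiently transfected with cis-reporter constructs, were dosed 24 h; reporter mRNA read by RT-PCR and capillary electrophoresis.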

[3] = ATG_M_61_CIS: Attagene CIS-FACTORIAL HepG2 Assay for M61 Transcription Factor (Internal Marker) (AID 2282937); details: HepG2 Attagene CIS-FACTORIAL M61 internal marker reporter; actives raise or lower the signal
How it was run: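 Readout is reporter mRNA by RT-PCR, fluorescent primer extension and capillary electrophoresis, with gain or loss fitted relative to DMSO. Transfected HepG2 cells carrying endogenous-TF-driven cis reporters were exposed to chemicals for 24 hours.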

[4] = ATG_EGR_CIS: Attagene CIS-FACTORIAL HepG2 Assay for human Early Growth Response 1 (EGR1) (AID 2282938); details: HepG2 Attagene CIS-FACTORIAL EGR reporter mRNA; actives raise or lower the signal
How it was run: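 After 24 h compound exposure, RNA from reporter-transfected HepG2 cells was reverse-transcribed, PCR-amplified, fluorescently labelled and resolved by capillary electrophoresis. EGR1 reporter transcript changes, up or down, were fitted against DMSO, reflecting endogenous transcription-factor activity.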

[5] = ATG_M_19_CIS: Attagene CIS-FACTORIAL HepG2 Assay for M19 Transcription Factor (Internal Marker) (AID 2282939); details: HepG2 Attagene CIS-FACTORIAL M19 internal marker reporter; actives raise or lower the signal
How it was run: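 Chemical-treated HepG2 (24 h) with MRTU constructs; reporter transcripts detected by fluorescent RT-PCR fragment analysis on capillary electrophoresis. Internal background marker, DMSO as baseline.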

[6] = ATG_ERE_CIS: Attagene CIS-FACTORIAL HepG2 Assay for Estrogen Response Element (ERE) (AID 2282940); details: HepG2 ERE cis-reporter, Attagene RNA transcript; actives raise or lower the signal
How it was run: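 Human liver cells (HepG2) bearing transiently transfected, promoter-regulated reporter units were exposed 24 h. Reporter mRNA induction was detected by capillary electrophoresis of labelled RT-PCR products and fitted bidirectionally to DMSO.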

[7] = ATG_Ets_CIS: Attagene CIS-FACTORIAL HepG2 Assay for human Erythroblast Transformation Specific (ETS) (AID 2282941); details: HepG2 ETS cis-reporter transcription, actives raise or lower the signal
How it was run: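 Steps: transfect HepG2 with multiple reporter units; treat compound 24 h; isolate RNA, DNase-treat, reverse-transcribe; PCR-amplify, label with 6-FAM, digest with HpaI; separate by capillary electrophoresis. Activity fitted both directions versus DMSO.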

[8] = biological target: Hepatocyte nuclear factor 3-beta (Homo sapiens) (UniProt Q9Y261); experiment: ATG_FoxA2_CIS: Attagene CIS-FACTORIAL HepG2 Assay for human Forkhead box A2 (FOXA2) (AID 2282942); details: HepG2 cis-reporter transcription factor activity, 24 h; actives raise or lower the signal
How it was run: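 Endogenous transcription factor activity is captured via cis-element-driven reporter transcripts in transfected HepG2. Total RNA taken at 24 h post-dosing; labelled RT-PCR products resolved by capillary electrophoresis. Gain or loss fitted versus DMSO.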

[9] = ATG_FoxO_CIS: Attagene CIS-FACTORIAL HepG2 Assay for human Forkhead box O (FoxO) (AID 2282943); details: HepG2 Attagene cis-reporter, FoxO element, mRNA; actives raise or lower the signal
How it was run: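 Endogenous transcription factor activity read from multiplexed cis-promoter reporter transcripts in transiently transfected HepG2, 24 h after dosing. Reporter RNA measured via RT-PCR plus capillary electrophoresis of FAM-labeled products; gain or loss relative to DMSO.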

[10] = ATG_GATA_CIS: Attagene CIS-FACTORIAL HepG2 Assay for human GATA Binding Protein (AID 2282944); details: HepG2 GATA cis-element reporter, Attagene multiplex mRNA; actives raise or lower the signal
How it was run: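 Transfected cis-reporter HepG2 cells were treated with chemicals for 24 hours. Total RNA was then converted to cDNA, amplified with reporter-specific primers and analysed by fluorescent capillary electrophoresis, using DMSO-treated wells as baseline.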

[11] = ATG_GLI_CIS: Attagene CIS-FACTORIAL HepG2 Assay for human Zinc Finger Protein GLI1 (AID 2282945); details: HepG2, Attagene cis-factorial reporter mRNA, GLI element; actives raise or lower the signal
How it was run: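 Bidirectional curve fits relative to DMSO, using reporter mRNA levels from RT-PCR plus capillary electrophoresis. Cells were HepG2 transiently carrying cis-regulated reporter constructs, harvested 24 h after dosing.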

[12] = biological target: Bile acid receptor (Homo sapiens) (UniProt Q96RI1); experiment: ATG_IR1_CIS: Attagene CIS-FACTORIAL HepG2 Assay for human Nuclear Receptor Subfamily 1 Group H Member 4 (NR1H4), IR1 submotif (AID 2282946); details: IR1 reporter transcription, actives raise or lower the signal
How it was run: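 Cells (human HepG2) carry transiently transfected cis-promoter reporter transcription units. Compounds are incubated 24 h, total RNA is reverse-transcribed and amplified, and labelled fragments are resolved by capillary electrophoresis. Curves use DMSO as baseline.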

[13] = ATG_M_32_CIS: Attagene CIS-FACTORIAL HepG2 Assay for M32 Transcription Factor (Internal Marker) (AID 2282949); details: HepG2 Attagene cis-factorial M32 reporter, mRNA; actives raise or lower the signal;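 further: background control marker of the multiplexed CIS panel rather than a real target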
How it was run: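 Following 24 h chemical exposure of HepG2 cells transiently expressing cis-promoter reporter constructs, reporter transcript levels were determined by RT-PCR with fluorescent labelling and capillary electrophoresis, then fitted bidirectionally against DMSO.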

[14] = biological target: Hypoxia-inducible factor 1-alpha (Homo sapiens) (UniProt Q16665); experiment: ATG_HIF1a_CIS: Attagene CIS-FACTORIAL HepG2 Assay for human Hypoxia Inducible Factor 1 (HIF1A) (AID 2282951); details: HepG2 Attagene cis-factorial HIF1a reporter transcription; actives raise or lower the signal
How it was run: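 Activity is fitted in both directions relative to DMSO. Reporter transcripts are read by RT-PCR, fluorescent primer extension and capillary electrophoresis after 24 h chemical treatment. The cells are HepG2 carrying transiently transfected cis-element-driven reporter units responding to endogenous factors.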

[15] = biological target: Hepatocyte nuclear factor 6 (Homo sapiens) (UniProt Q9UBC0); experiment: ATG_HNF6_CIS: Attagene CIS-FACTORIAL HepG2 Assay for human Hepatocyte Nuclear Factor 6 (HNF6) (AID 2282952); details: HepG2 Attagene cis-factorial HNF6 reporter transcription; actives raise or lower the signal
How it was run: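 Reporter mRNA induction or loss in HepG2 after 24 h exposure; transient cis-MRTU transfection; fragments quantified by capillary electrophoresis; bidirectional analysis, DMSO as negative control.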

[16] = ATG_MRE_CIS: Attagene CIS-FACTORIAL HepG2 Assay for human Metal Responsive Element (MRE) (AID 2282954); details: HepG2 MRE cis-reporter transcription, Attagene multiplex; actives raise or lower the signal
How it was run: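 After a 24 h chemical exposure, transiently transfected HepG2 cells yield RNA whose reporter sequences are amplified, FAM-labelled and sized by capillary electrophoresis. Curves are fitted bidirectionally relative to DMSO.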

[17] = ATG_ISRE_CIS: Attagene CIS-FACTORIAL HepG2 Assay for human Interferon Regulatory Factor 1 (IRF1) binding to an Interferon-Stimulated Response Element (ISRE) (AID 2282948); details: HepG2 ISRE cis-reporter (Attagene), mRNA transcription readout; actives raise or lower the signal
How it was run: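 Transfected HepG2 (multiple reporter transcription units, cis elements) dosed 24 h. RNA → oligo(dT) RT → PCR → 6-FAM primer extension → HpaI → CE. DMSO = negative control/baseline.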

[18] = ATG_GRE_CIS: Attagene CIS-FACTORIAL HepG2 Assay for human Glucocorticoid Response Elements (GRE) (AID 2282947); details: HepG2 GRE cis-reporter, Attagene multiplex mRNA; actives raise or lower the signal
How it was run: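 Assay uses human hepatoma HepG2 cells transfected with cis-promoter reporter units, exposed 24 h. mRNA from reporters detected by RT-PCR plus capillary electrophoresis; DMSO serves as negative control and baseline.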

[19] = biological target: Heat shock factor protein 1 (Homo sapiens) (UniProt Q00613); experiment: ATG_HSE_CIS: Attagene CIS-FACTORIAL HepG2 Assay for human Heat Shock Transcription Factor 1 (HSE) (AID 2282953); details: HepG2 HSE cis-reporter, Attagene RNA transcription; actives raise or lower the signal
How it was run: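 Liver-derived HepG2 cells carry transiently introduced multiple reporter units governed by cis promoters. Reporter RNA measured 24 h post-dose through reverse transcription, PCR amplification, fluorescent labelling and capillary electrophoresis, normalised to DMSO.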

Measured: AC50

Sequence of Bile acid receptor (Homo sapiens) (Q96RI1 whole entry, looked up, the tested form may be a part): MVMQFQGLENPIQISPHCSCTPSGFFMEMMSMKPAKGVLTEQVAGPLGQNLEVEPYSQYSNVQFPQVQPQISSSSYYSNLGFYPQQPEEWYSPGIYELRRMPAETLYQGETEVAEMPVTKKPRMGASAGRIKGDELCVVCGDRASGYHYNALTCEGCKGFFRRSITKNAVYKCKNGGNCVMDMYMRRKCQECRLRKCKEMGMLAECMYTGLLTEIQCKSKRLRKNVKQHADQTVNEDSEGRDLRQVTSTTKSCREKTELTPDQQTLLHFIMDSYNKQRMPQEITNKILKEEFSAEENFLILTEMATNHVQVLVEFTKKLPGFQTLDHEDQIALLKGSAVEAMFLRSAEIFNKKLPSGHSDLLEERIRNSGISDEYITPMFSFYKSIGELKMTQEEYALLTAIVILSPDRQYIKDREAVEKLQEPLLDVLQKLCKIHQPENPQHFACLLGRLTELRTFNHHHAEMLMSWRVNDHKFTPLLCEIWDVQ
Sequence of Hepatocyte nuclear factor 3-beta (Homo sapiens) (Q9Y261 whole entry, looked up): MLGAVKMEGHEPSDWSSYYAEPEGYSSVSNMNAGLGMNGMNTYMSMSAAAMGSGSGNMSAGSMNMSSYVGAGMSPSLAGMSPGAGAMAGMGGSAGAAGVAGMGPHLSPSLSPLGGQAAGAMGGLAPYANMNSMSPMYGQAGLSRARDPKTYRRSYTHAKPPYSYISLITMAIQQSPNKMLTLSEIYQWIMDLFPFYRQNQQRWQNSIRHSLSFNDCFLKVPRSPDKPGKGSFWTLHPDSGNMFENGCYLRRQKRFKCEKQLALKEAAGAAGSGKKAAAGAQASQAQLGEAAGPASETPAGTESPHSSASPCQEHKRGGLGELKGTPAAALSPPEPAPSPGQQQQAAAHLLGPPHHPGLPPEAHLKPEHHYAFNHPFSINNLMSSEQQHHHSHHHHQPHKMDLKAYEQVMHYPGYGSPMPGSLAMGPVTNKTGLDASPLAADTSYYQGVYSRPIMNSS
Sequence of Hypoxia-inducible factor 1-alpha (Homo sapiens) (Q16665 whole entry, looked up): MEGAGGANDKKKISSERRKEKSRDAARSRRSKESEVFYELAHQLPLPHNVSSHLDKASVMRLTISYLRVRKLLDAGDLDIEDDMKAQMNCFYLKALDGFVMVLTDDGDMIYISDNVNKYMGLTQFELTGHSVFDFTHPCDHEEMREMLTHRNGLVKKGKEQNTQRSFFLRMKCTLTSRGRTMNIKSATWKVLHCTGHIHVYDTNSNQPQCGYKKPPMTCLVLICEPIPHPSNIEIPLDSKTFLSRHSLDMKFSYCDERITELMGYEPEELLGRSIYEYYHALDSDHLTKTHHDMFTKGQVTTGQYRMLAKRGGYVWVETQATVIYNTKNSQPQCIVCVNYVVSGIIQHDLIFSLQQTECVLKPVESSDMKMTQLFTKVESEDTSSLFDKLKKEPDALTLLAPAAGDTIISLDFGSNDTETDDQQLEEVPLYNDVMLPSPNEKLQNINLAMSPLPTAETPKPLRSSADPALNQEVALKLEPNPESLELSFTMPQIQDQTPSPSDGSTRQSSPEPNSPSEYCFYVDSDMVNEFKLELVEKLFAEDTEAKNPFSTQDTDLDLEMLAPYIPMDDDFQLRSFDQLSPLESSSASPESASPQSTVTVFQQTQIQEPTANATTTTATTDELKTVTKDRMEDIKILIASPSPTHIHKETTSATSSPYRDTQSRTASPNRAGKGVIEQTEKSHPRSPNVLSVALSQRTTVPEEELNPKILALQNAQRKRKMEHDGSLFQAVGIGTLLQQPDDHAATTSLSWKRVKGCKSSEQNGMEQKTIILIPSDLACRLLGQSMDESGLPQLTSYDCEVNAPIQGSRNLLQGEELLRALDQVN
Sequence of Transcription factor E2F1 (Homo sapiens) (Q01094 whole entry, looked up): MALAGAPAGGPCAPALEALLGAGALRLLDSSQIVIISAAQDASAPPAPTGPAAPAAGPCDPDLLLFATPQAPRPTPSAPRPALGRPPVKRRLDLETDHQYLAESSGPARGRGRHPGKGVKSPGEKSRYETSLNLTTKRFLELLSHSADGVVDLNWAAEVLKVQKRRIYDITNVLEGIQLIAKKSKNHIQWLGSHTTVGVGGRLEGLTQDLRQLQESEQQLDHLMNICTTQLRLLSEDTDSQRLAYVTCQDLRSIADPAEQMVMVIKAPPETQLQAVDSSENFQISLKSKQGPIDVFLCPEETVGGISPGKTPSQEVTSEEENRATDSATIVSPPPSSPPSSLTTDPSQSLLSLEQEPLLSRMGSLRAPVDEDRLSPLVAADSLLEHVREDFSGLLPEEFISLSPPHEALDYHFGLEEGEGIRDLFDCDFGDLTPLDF
Sequence of Hepatocyte nuclear factor 6 (Homo sapiens) (Q9UBC0 whole entry, looked up, the tested form may be a part): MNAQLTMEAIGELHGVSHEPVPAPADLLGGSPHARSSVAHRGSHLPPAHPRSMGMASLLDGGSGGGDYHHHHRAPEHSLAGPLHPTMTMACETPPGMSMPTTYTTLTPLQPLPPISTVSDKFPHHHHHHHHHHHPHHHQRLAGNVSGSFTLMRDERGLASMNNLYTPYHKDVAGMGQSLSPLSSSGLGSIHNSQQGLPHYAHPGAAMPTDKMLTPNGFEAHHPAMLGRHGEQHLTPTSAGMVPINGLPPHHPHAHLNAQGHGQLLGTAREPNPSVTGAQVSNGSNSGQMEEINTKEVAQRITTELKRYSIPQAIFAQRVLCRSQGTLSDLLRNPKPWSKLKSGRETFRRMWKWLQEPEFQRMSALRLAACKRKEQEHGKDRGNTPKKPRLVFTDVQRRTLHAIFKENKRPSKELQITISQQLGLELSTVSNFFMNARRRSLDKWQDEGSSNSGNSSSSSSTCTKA
Sequence of Heat shock factor protein 1 (Homo sapiens) (Q00613 whole entry, looked up): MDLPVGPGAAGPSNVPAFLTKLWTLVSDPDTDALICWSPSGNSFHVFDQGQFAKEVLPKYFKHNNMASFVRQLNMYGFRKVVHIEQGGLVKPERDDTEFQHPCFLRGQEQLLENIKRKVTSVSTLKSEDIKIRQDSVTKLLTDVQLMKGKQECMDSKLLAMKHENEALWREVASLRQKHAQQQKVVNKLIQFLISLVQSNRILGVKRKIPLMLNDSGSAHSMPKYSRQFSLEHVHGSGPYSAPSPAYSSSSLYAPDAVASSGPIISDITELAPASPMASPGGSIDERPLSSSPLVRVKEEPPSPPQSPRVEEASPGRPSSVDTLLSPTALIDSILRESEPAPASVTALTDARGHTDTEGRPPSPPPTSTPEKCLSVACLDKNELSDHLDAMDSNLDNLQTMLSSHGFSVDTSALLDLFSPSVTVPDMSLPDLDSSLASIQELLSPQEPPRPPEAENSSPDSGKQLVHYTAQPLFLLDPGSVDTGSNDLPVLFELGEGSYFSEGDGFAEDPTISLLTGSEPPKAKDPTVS

CC(C)OC(=O)Nc1cccc(Cl)c1
inactive: [1] | [2] | [3] | [5] | [6] | [7] | [8] | [9] | [10] | [11] | [12] | [13] | [14] | [15]
active: [4] 94.5 µM | [16] 50 µM

COC(=O)c1ccccc1S(=O)(=O)NC(=O)Nc1nc(C)nc(OC)n1
active: [9] 75.5 µM
inactive: [1] | [2] | [3] | [4] | [5] | [7] | [8] | [9] | [10] | [11] | [12] | [17] | [13] | [14] | [15] | [16]

C#CCN1C(=O)COc2cc(F)c(N3C(=O)C4=C(CCCC4)C3=O)cc21
inactive: [1] | [2] | [3] | [4] | [5] | [6] | [7] | [8] | [9] | [10] | [11] | [18] | [13] | [14] | [15] | [19] | [16]

O=[N+]([O-])c1c(Cl)c(Cl)c(Cl)c(Cl)c1Cl
active: [4] 90.8 µM | [6] 12.9 µM | [14] 37.6 µM | [16] 50 µM
inactive: [1] | [2] | [3] | [5] | [7] | [8] | [9] | [10] | [11] | [18] | [13] | [15]

Clc1ccccc1-c1nnc(-c2ccccc2Cl)nn1
inactive: [1] | [2] | [3] | [4] | [5] | [6] | [7] | [8] | [9] | [10] | [11] | [13] | [14] | [15] | [16]

C[C@H]1[C@H](c2ccc(Cl)cc2)SC(=O)N1C(=O)NC1CCCCC1
active: [1] 20.9 µM | [4] 15.4 µM | [16] 38.3 µM
inactive: [2] | [3] | [5] | [6] | [7] | [8] | [9] | [10] | [11] | [18] | [13] | [14] | [15] | [19]

CCCN(CCOc1c(Cl)cc(Cl)cc1Cl)C(=O)n1ccnc1
active: [16] 18.6 µM
inactive: [1] | [2] | [3] | [4] | [5] | [7] | [8] | [9] | [10] | [11] | [12] | [18] | [13] | [14] | [15] | [16]
